From PubChem BioAssay (NCATS)
Records with an inconclusive call do not appear. Where a call stands in place of a potency, no number is given. Active and inactive are the calls of the source. Calls follow the shape of the dose curve; as a rule, active = well fitted cell-killing curve with a large enough effect; inconclusive = small, poorly fitted or top-dose-only effect; inactive = flat fitted curve, though single readings scatter.

Assay: Cell Viability - NIH 3T3 (AID 541); also: nearly all actives have a fitted effect of over 25% in size
Details: NIH 3T3 cell viability, qHTS; activity change, negative = cytotoxicity: at 92.2 µM (top of the series)
Text: NIH Chemical Genomics Center [NCGC]
NIH Molecular Libraries Screening Centers Network [MLSCN]
National Institutes of Environmental Health Sciences [NIEHS]
National Toxicology Program [NTP]
We have developed a 1536-well cell-based assay for quantitative high throughput screening (qHTS) against a number of cell lines to determine in vitro cytotoxicity of small molecules. This particular assay uses the NIH 3T3 fibroblast cell line which is established from NIH Swiss mouse embryo.
NCGC Assay Protocol Summary:
The CellTiter-Glo luminescent cell viability assay (Promega) is a homogeneous method to measure the number of viable cells in culture. The end point readout of this assay is based on quantitation of intracellular ATP, an indicator of metabolic activity, using the luciferase reaction. Luciferase catalyzes the oxidation of beetle Luciferin to oxyluciferin and light in the presence of ATP. The luminescent signal is proportional to amount of ATP present.
Using the CellTiter-Glo luminescent cell viability assay, the amount of cellular ATP was measured in the NIH 3T3 cell line with complete culture medium following compound treatment for 40 hours. The assay was performed in opaque white Kalypsys 1536-well plates. In the screen, tamoxifen and doxorubicin were used as positive controls. Library compounds were measured for their ability to cause acute toxicity in the cell line, as reflected by a decrease in intracellular ATP levels, in a concentration-dependent manner. […] AC50 values were determined from concentration-response data modeled with the standard Hill equation.
qHTS protocol for CellTiter Glo NIH 3T3 cellular assay
[Step] [Parameter] [Value] [Description]
1. Reagent; 5 uL; 1000 NIH 3T3 cells/well
2. Time; 5 hr; 37 °C incubation
4. Controls; 23 nL; Tamoxifen 0.34 uM to 100 uM & Doxorubicin 0.02 nM to 100 uM
5. Time; 40 hr; 37 °C incubation
6. Reagent; 5 uL; CellTiter Glo reagent
7. Time; 20 min; Room Temperature
8. Detection; Luminescence; Viewlux plate reader
Keywords: cell viability, cytotoxicity, NIH 3T3 cell line, luminescence, NTPHTS, NTPHTS_NCGC, NIEHS, EPA, DSSTox, MLSMR, MLSCN, NIH Roadmap, qHTS, NCGC
With `O=CNc1ccccc1` the Potency was “inactive”. In the case of `COC(=O)CCC(=O)OC`, the Potency is reported as “inactive”. With `CCOCCOCC` the Potency was “inactive”. In the case of `C/C(C=O)=C/c1ccccc1`, the Potency is reported as “inactive”. In the case of `NC(=O)/N=N/C(N)=O`, the Potency is reported as “inactive”. In the case of `Nc1cccc([N+](=O)[O-])c1`, the Potency is reported as “inactive”. In the case of `CCCCCO`, the Potency is reported as “inactive”. In the case of `COC(=O)CCCC(=O)OC`, the Potency is reported as “inactive”. For `CC(C)C=O`, the Potency was “inactive”. With `O=C(O)c1ccc(CO)o1` the Potency was “inactive”. In the case of `CCN(Cc1ccccc1)c1ccccc1`, the Potency is reported as “inactive”. In the case of `COc1ccc(N=[N+]([O-])c2ccc(OC)cc2)cc1`, the Potency is reported as “inactive”. For `Cc1ccc(C)c([N+](=O)[O-])c1`, the Potency was “inactive”. For `CC(C)N=C=NC(C)C`, the Potency was “inactive”. With `O=C1NC(=O)c2cc([N+](=O)[O-])ccc21` the Potency was “inactive”. For `Nc1ccccc1S(=O)(=O)O`, the Potency was “inactive”. For `C=CCOC(=O)CCCCCCCC`, the Potency was “inactive”. With `Cc1ccc(S(=O)(=O)NC2CCCCC2)cc1` the Potency was “inactive”. For `CCCCOCCOCCSC#N`, the Potency was “inactive”. With `Cc1ccc(C)o1` the Potency was “inactive”. With `C=Cc1ccccn1` the Potency was “inactive”. In the case of `O=C(Cl)c1ccccc1[N+](=O)[O-]`, the Potency is reported as “inactive”. For `NC(N)=S`, the Potency was “inactive”. In the case of `CC(O)COC(C)(C)C` (stereo not given), the Potency is reported as “inactive”. In the case of `C/C=C1\CC2C=CC1C2` (stereo not given), the Potency is reported as “inactive”. In the case of `CC(C)(O)C(=O)O`, the Potency is reported as “inactive”. For `CCc1ccccc1O`, the Potency was “inactive”. With `Cc1ccc2nc(-c3ccc(N)cc3)sc2c1S(=O)(=O)O` the Potency was “inactive”. In the case of `Oc1c(Cl)ccc(Cl)c1Cl`, the Potency is reported as “inactive”. In the case of `O=[N+]([O-])c1c(Cl)cc(Cl)cc1Cl`, the Potency is reported as “inactive”. With `CCc1ccccc1` the Potency was “inactive”. In the case of `CCC=O`, the Potency is reported as “inactive”. In the case of `CCCCCCCN`, the Potency is reported as “inactive”. In the case of `NCCCCCCN`, the Potency is reported as “inactive”. In the case of `S=C([S-])NCCNC(=S)[S-].[Zn+2]`, the Potency is reported as “inactive”. For `CC=C(Cl)Cl`, the Potency was “inactive”. In the case of `CCC(C)(C)OC`, the Potency is reported as “inactive”. With `CCC(O)C(C)(C)C` (stereo not given) the Potency was “inactive”. In the case of `CC(=O)OCc1ccco1`, the Potency is reported as “inactive”. With `O=Cc1ccccc1Cl` the Potency was “inactive”.
